# Data: PubChem BioAssay (Tox21)
# Several values for one entry are separate records, joined by “and”; a condition that tells them apart may be missing. Identical values can stand only once. Values without a mark were called inactive. Records with an inconclusive call do not appear. A call without a number means that no potency is given here. Activity calls are given as the source filed them. Unless noted, calls follow the shape of the dose curve; as a rule, active = well fitted curve in the direction sought with a large enough effect in the repeat runs; inconclusive = weak or mixed curves; inactive = no such curve, though single readings can be large; an effect the other way counts as inactive or inconclusive.
# Tests used:
# [1] = qHTS assay to identify small molecule agonists of the AP-1 signaling pathway - cell viability counter screen (AID 1159525; calls by dose curve; also: nearly all actives have a fitted effect of over 55% in size; also: potency is read from the fitted curve at half-maximal effect)
# How it was run: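 Each titration point was normalised to DMSO and tetra n-octyl ammonium bromide controls. The read was Cell Titer Glo luminescence after 30 min at RT, following 5 h compound exposure of ME-180 AP-1-bla cells at 37 °C.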
# [2] = target: Nuclear receptor subfamily 1 group I member 3 (Homo sapiens) (UniProt Q14994); assay: qHTS assay to identify small molecule antagonists of the constitutive androstane receptor (CAR) signaling pathway (AID 1224838);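 also: HepG2 cells stably expressing hCAR with CYP2B6 luciferase reporter stimulated by CITCO; nearly all actives have a fitted effect of over 40% in size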; also: potency is read from the fitted curve at half-maximal effect
# How it was run: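 Antagonist mode used CITCO at a final 50 nM to activate CAR in human hepatoma HepG2 cells carrying stable hCAR and a 2.2 kb CYP2B6 promoter-luciferase construct. Compounds were tested at 15 concentrations over 24 h, with luminescence as the end point.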
# [3] = qHTS assay to identify small molecule agonists of the estrogen related receptor signaling pathway with the pleiotropic PPARgamma coactivator (PGC) from Tox21 10K library (AID 1224842); also: nearly all actives have a fitted effect of over 15% in size
# How it was run: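 PGC/ERR reporter cells (NTP line) were seeded 2,000 per well, rested 6 h at 37 C/5% CO2, then pin-dosed with compounds in DMSO for 18 h at 37 C; luciferase read by One-Glo luminescence after 30 min at room temperature.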
# [4] = A CellTox Green Cytotoxicity Assay to monitor cytotoxicity in HEK293 cells - 0 hour (AID 1224869); also: nearly all actives have a fitted effect of over 50% in size
# How it was run: (§1)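 Cells (HEK293, 600/well) and dye reagent are dispensed together. After 5 h at 37 C, 23 nL compound is pinned in. Plates stay at 37 C for 40 h with fluorescence read at 0h, 8h, 16h, 24h, 32h and 40h.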
# [5] = qHTS RealTime-Glo MT Cell Viability Assay in HepG2 cells - 40 hour (AID 1224870); also: nearly all actives have a fitted effect of over 50% in size; also: potency is read from the fitted curve at half-maximal effect
# How it was run: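 HepG2 cells mixed with RealTime-Glo MT reagents (NanoLuc plus cell-permeant prosubstrate) were seeded at 600 cells/well, incubated 5 h at 37 C/5% CO2, then pinned with compounds in DMSO; nonlytic luminescence tracked viability during 40 h treatment.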
# [6] = A CellTox Green Cytotoxicity Assay to monitor cytotoxicity in HEK293 cells - 40 hour (AID 1224871); also: potency is read from the fitted curve at half-maximal effect; nearly all actives have a fitted effect of over 45% in size
# How it was run: as §1
# [7] = qHTS RealTime-Glo MT Cell Viability Assay in HEK293 cells - 40 hour (AID 1224874); conditions: RealTime-Glo luminescence; max response: hits give low values; also: potency is read from the fitted curve at half-maximal effect; nearly all actives have a fitted effect of over 50% in size
# How it was run: (§2)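 Real-time viability in HEK293: signal arises when living cells convert a prosubstrate for NanoLuc in the medium, so luminescence tracks viable cell number. Compound (23 nL, DMSO) added 5 h post-seeding; kinetic reads at 0–40 h, 37 C.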
# [8] = A CellTox Green Cytotoxicity Assay to monitor cytotoxicity in HepG2 cells - 16 hour (AID 1224876); also: nearly all actives have a fitted effect of over 45% in size; also: potency is read from the fitted curve at half-maximal effect
# How it was run: (§3)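 Cells and non-lytic dye reagent are dispensed together (600 HepG2 cells/well) and incubated 5 h before DMSO compound transfer. Kinetic fluorescence is then recorded in the same wells during 40 h at 37 C.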
# [9] = qHTS RealTime-Glo MT Cell Viability Assay in HepG2 cells - 32 hour (AID 1224877); also: nearly all actives have a fitted effect of over 55% in size; also: potency is read from the fitted curve at half-maximal effect
# How it was run: (§4)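 Luminescence read-out: viable HepG2 cells reduce a prosubstrate to a NanoLuc substrate, giving a signal proportional to live cell number. Reads taken at 0, 8, 16, 24, 32 and 40 h of compound exposure at 37 C.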
# [10] = qHTS RealTime-Glo MT Cell Viability Assay in HEK293 cells - 0 hour (AID 1224880); also: top concentration of the series differs between compounds; nearly all actives have a fitted effect of over 45% in size
# How it was run: as §2
# [11] = A CellTox Green Cytotoxicity Assay to monitor cytotoxicity in HEK293 cells - 16 hour (AID 1224888); also: nearly all actives have a fitted effect of over 35% in size; also: potency is read from the fitted curve at half-maximal effect
# How it was run: as §1
# [12] = qHTS RealTime-Glo MT Cell Viability Assay in HepG2 cells - 0 hour (AID 1224889); also: nearly all actives have a fitted effect of over 50% in size
# How it was run: as §4
# [13] = A CellTox Green Cytotoxicity Assay to monitor cytotoxicity in HepG2 cells - 8 hour (AID 1224890); also: nearly all actives have a fitted effect of over 45% in size; also: potency is read from the fitted curve at half-maximal effect
# How it was run: as §3
# [14] = qHTS assay to identify small molecule antagonists of the estrogen receptor alpha (ER-alpha) signaling pathway using the BG1 cell line in the presence of 0.1 nM 17-beta-estradiol - cell viability counter screen (AID 1259241); also: nearly all actives have a fitted effect of over 40% in size
# How it was run: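 Cytotoxicity counter-screen: live-cell protease activity measured by fluorescence (30 min reagent step) in the same wells. Cells were VM7Luc4E2 with endogenous ER-alpha and ERE-driven luciferase, treated 22 hr at 37C alongside 0.1 nM 17beta-estradiol final.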
# [15] = qHTS assay to identify small molecule antagonists of the sonic hedgehog signaling (Shh) pathway (AID 1259369; calls by dose curve)
# How it was run: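 Cells are plated and held 4hr at 37 C, compounds (DMSO) are pinned in, conditioned medium is added to stimulate the pathway, and after 24hr luciferase reagent is added for 30min before luminescence is read.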
# [16] = qHTS assay to identify small molecule agonists or antagonists of the thyroid stimulating hormone receptor (TSHR) signaling pathway - wild type cell line counter screen (AID 1259384; calls by dose curve)
# How it was run: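 Wild-type HEK293 cells were plated 18 h at 37 C/5% CO2, pin-dosed with compound plus Ro20-1724 medium, held 30 min at room temperature, then given cAMP-d2 and anti-cAMP-cryptate; fluorescence was read after 1 h. Fifteen concentrations, triplicate.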
# [17] = qHTS assay to identify small molecule agonists of the TGF-beta/Smad signaling pathway (AID 1346859; active = well fitted activation curve with a large enough effect in the signal ratio in the repeat runs, not every such curve was filed as active; the % refers to the signal ratio; also: series mostly up to about 77 µM)
# How it was run: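 Fluorescence (ex 405 nm; em 460 and 530 nm) was read 2 h after LiveBLAzer FRET substrate at RT. The preceding compound treatment of overnight-plated SBE-bla HEK293T cells lasted 5 h at 37 C.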
# [18] = target: Cytochrome P450 1A2 (Homo sapiens) (UniProt P05177); assay: Cytochrome P450 Family 1 Subfamily A Member 2 (CYP1A2) small molecule antagonists: luciferase reporter qHTS assay (AID 1671199); also: nearly all actives have a fitted effect of over 50% in size; also: potency is read from the fitted curve at half-maximal effect
# How it was run: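 Compounds were incubated with CYP1A2 and a luminogenic proluciferin substrate for 10 min at room temperature before the reaction was started with NADPH regeneration solution. After 1 h, detection reagent was added and light output, proportional to CYP activity, was recorded.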
# [19] = target: Voltage-gated inwardly rectifying potassium channel KCNH2 (Homo sapiens) (UniProt Q12809); assay: Human Ether-a-go-go-Related Gene (hERG) channel small molecule antagonists: fluorescence cell-based qHTS assay (AID 1671200)
# How it was run: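 Thallium flux as potassium surrogate: FluxOR II dye loaded 1 h at room temperature into hERG-expressing U2OS cells, then stimulus buffer added after 10 min. Kinetic 480 nm excitation/540 nm emission read, 2 min.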
# [20] = qHTS assay to identify small molecule HDAC inhibitors - cell viability counter screen (AID 1259365)
# How it was run: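 CellTiter-Glo luminescence (30 min, room temperature) reported viability after a 2 h compound exposure at 37 C. Cells: wild-type HCT-116, 1,500 per well, seeded the night before.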
# Chain of Nuclear receptor subfamily 1 group I member 3 (Homo sapiens) (Q14994 whole entry, looked up): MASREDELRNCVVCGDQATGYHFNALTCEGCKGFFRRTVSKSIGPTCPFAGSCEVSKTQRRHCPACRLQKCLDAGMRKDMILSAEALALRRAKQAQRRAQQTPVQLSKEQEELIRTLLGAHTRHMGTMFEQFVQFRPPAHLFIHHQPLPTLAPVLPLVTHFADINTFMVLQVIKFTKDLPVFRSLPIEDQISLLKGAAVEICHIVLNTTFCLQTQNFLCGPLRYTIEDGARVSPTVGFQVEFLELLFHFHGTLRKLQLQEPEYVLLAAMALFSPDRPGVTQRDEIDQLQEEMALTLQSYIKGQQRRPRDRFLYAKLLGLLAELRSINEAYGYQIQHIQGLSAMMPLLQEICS
# Chain of Voltage-gated inwardly rectifying potassium channel KCNH2 (Homo sapiens) (Q12809 whole entry, looked up): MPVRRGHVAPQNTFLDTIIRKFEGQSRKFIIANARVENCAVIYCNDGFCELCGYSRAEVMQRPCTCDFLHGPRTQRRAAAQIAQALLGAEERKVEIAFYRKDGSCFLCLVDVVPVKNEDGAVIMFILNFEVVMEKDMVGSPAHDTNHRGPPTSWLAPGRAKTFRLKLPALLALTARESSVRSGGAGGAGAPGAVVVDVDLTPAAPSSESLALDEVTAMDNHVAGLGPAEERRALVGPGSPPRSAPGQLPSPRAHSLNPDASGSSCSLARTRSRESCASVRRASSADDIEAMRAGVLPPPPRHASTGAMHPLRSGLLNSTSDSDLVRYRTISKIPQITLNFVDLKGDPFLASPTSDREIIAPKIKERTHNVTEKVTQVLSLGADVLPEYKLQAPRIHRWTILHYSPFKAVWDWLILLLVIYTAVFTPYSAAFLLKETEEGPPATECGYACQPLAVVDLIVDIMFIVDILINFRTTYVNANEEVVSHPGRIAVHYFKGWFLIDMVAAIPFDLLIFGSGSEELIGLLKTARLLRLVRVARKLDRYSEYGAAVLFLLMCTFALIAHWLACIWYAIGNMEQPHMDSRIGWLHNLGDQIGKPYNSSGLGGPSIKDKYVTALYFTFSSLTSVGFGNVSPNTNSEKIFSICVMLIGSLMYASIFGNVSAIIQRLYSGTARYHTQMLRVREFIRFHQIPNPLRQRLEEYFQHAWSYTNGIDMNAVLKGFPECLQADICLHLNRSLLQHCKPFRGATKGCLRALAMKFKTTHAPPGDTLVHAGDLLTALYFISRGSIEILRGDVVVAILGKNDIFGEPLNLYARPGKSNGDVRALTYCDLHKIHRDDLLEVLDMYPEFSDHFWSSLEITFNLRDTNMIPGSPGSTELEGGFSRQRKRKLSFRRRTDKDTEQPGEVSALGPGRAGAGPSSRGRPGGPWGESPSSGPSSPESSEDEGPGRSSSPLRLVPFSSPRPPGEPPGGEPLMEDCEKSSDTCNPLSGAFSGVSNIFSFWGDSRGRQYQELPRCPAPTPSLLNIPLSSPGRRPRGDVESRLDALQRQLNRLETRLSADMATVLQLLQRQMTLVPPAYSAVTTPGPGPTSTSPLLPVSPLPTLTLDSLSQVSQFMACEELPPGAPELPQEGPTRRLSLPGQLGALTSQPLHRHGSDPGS
# Chain of Cytochrome P450 1A2 (Homo sapiens) (P05177 whole entry, looked up): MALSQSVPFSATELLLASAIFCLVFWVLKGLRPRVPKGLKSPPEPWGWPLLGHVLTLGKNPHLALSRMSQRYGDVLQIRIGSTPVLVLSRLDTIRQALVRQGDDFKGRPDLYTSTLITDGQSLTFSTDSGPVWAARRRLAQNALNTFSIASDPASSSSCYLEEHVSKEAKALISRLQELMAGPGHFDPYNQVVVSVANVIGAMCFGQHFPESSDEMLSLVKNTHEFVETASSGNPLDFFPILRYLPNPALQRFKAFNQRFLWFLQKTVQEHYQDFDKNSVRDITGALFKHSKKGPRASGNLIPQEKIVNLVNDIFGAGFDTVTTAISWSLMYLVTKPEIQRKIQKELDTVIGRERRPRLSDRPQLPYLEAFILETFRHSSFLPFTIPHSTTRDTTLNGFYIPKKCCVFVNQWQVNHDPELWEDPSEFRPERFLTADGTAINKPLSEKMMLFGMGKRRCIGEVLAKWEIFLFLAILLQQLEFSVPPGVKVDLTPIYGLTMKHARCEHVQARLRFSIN
SMILES,Potency [1],Potency [2],Potency [3],Potency [4],Potency [5],Potency [6],Potency [7],Potency [8],Potency [9],outcome [10],Potency [11],Potency [12],Potency [13],Potency [14],Potency [15],outcome [16],outcome [17],Potency [18],Potency [19],outcome [20]
Cc1ccc(N(SC(F)(Cl)Cl)S(=O)(=O)N(C)C)cc1,30.9 µM (active),27.3 µM (active),inactive,inactive,9.77 µM (active),4.9 µM (active),5.49 µM (active),17.4 µM (active),9.77 µM (active),inactive,24.5 µM (active),inactive,inactive,inactive,2.73 µM (active),inactive,inactive,22.4 µM (active),21.9 µM (active),–
ClC1=C(Cl)[C@]2(Cl)[C@@H]3[C@@H](Cl)[C@H]4O[C@H]4[C@@H]3C1(Cl)C2(Cl)Cl,49 µM (active),inactive,inactive,inactive,–,54.9 µM (active),–,–,–,inactive,–,inactive,–,inactive,48.6 µM (active),–,inactive,inactive,54.9 µM (active),inactive
CCOC(=O)C(O)(c1ccc(Cl)cc1)c1ccc(Cl)cc1,44.1 µM (active) and 43.6 µM (active),inactive,–,inactive,inactive,44.1 µM (active),22.1 µM (active) and 34.7 µM (active),inactive,inactive,inactive,inactive,inactive,inactive,inactive,7.77 µM (active) and 19.3 µM (active),–,inactive,40.3 µM (active) and 71 µM (active),22.1 µM (active) and 21.9 µM (active),inactive
O=C(c1ccccc1)C(Cl)Cl,inactive,–,inactive,inactive,inactive,34.7 µM (active),38.9 µM (active),inactive,inactive,inactive,inactive,inactive,inactive,inactive,30.6 µM (active),–,–,31.7 µM (active),–,–
O=[N+]([O-])c1cc(C(F)(F)F)ccc1Cl,–,–,inactive,–,–,–,–,–,–,–,–,–,–,–,–,–,–,–,–,–
O=S(=O)(C(Cl)(Cl)Cl)C(Cl)(Cl)Cl,49 µM (active),24.3 µM (active),inactive,inactive,34.7 µM (active),17.4 µM (active),8.71 µM (active),38.9 µM (active),34.7 µM (active),inactive,24.5 µM (active),–,34.7 µM (active),inactive,2.17 µM (active),inactive,inactive,22.4 µM (active),24.5 µM (active),–
Cc1nnc2n1-c1sc(CCc3ccc(CC(C)C)cc3)cc1C(c1ccccc1Cl)=NC2C (stereo not given),26.8 µM (active),inactive,inactive,inactive,–,23.9 µM (active),9.52 µM (active),inactive,–,–,inactive,inactive,inactive,inactive,21.1 µM (active),inactive,–,inactive,15.1 µM (active),inactive
Nc1ccc([N+](=O)[O-])cc1,38.9 µM (active),inactive,–,inactive,inactive,38.9 µM (active),38.9 µM (active),–,inactive,inactive,–,inactive,43.6 µM (active),–,27.3 µM (active),inactive,inactive,39.9 µM (active),–,inactive
